Bioassay records from PubChem BioAssay.
bovine MsrA act: bovine methionine sulfoxide reductase A activation; purified bovine MsrA, absorbance read-out; activation, % at 10.6 µM; 0.3% of 360,000 active; in the data active = activation above about 7.5%;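 also: 0% = vehicle and 100% = reference activator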
rCAG binder: binds r(CAG) RNA repeats; r(CAG) RNA repeat, TO-PRO-1 dye displacement fluorescence; 1.3% of 370,000 active; inhibition, % at 3 µM;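 active = inhibition above the plate cutoff, the mean of all test compounds on that plate plus 3 SD, cut at about 35% in these data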;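 also: 0% = DMSO alone and 100% = 100 µM mitoxantrone as full dye displacement; higher means more dye released from RNA so lower well fluorescence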
PG9 Ab binder: binds the HIV-1 gp120 antibody PG9. TR-FRET gp120-PG9 antibody binding. inhibition, % at 6.7 µM. 0.43% of 360,000 active. AID 624416; in the data active = inhibition above about 8.5%
HGIII-sPLA2 inh: Inhibits HGIII-sPLA2 liposome hydrolysis, primary screen; Q9NZ20; QFRET BODIPY PC-A2 liposome hydrolysis, fluorescence; inhibition, % at 12.2 µM; 0.56% of 370,000 active;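 active = inhibition above mean plus 3 SD of compounds lying within the high and low control bounds, cut at about 19% in these data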;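 also: 0% = median of test compound wells and 100% = no enzyme DMSO wells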
Target sequence (Q9NZ20 whole entry, looked up): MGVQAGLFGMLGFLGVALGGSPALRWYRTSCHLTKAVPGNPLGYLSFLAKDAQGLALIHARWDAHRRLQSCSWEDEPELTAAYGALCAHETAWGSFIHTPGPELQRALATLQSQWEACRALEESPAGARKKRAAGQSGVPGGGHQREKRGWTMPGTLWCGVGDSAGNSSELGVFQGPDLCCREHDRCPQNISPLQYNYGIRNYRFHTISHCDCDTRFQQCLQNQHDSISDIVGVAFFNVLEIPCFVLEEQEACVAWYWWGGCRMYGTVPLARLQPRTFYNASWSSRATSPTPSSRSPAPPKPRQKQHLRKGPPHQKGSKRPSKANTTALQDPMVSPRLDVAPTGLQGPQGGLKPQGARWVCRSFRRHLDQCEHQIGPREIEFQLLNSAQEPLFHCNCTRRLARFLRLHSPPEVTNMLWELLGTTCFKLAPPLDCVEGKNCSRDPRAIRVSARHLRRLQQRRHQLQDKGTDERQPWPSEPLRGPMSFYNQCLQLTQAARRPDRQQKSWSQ
MsrA inh: inhibits bovine methionine sulfoxide reductase A. purified bovine MsrA, absorbance read-out. inhibition, % at 15.5 µM. 0.75% of 360,000 active. AID 651718; in the data active = inhibition above about 4.5%;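 also: 0% = vehicle wells with enzyme and 100% = reference inhibitor wells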
MsrA activ conf: confirmation of bovine methionine sulfoxide reductase A activators | shares compounds with bovine MsrA act | purified bovine MsrA, absorbance read-out | activation, % at 10.6 µM | 12% of 1,000 active; in the data active = activation above about 4%;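 also: enzyme coupled to thioredoxin and thioredoxin reductase with NADPH; 0% = vehicle wells and 100% = reference activator wells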
* hit, by the source's call; / = no result shown. Compounds with a hit are over-represented: about 3.2% of the library has one in this group of screens.

SMILES	bovine MsrA act	rCAG binder	PG9 Ab binder	HGIII-sPLA2 inh	MsrA inh	MsrA activ conf
CCCC(=O)Nc1ccc(C(=O)COC(=O)C2=COCCO2)cc1	8.1*	0	-1	0	0	0
CC(C)N1Cc2nnn(Cc3ccccc3)c2-c2cc(N3CCCC3)ccc2S1(=O)=O	/	7	/	6	/	/
COc1ccc(-c2nn(-c3ccccc3)cc2C(=O)O)cc1OC	-3	1	2	-4	2	/
O=C(/C=C/c1ccc(O)c(O)c1)O[C@@H]1C[C@](O)(C(=O)O)C[C@@H](O)[C@H]1O	-4	0	-1	4	3	/
CC1(C)CC(=O)C2=C(C1)N(CC1CCCO1)C(=O)NC2(C(F)(F)F)C(F)(F)F (centres undefined)	11*	2	-2	3	0	-1
C=CCN1C(=O)c2ccccc2C1(O)Cc1ccccc1 (centres undefined)	11*	-3	-1	-1	0	-4
O=C(COC(=O)c1cccs1)Nc1cccc(S(=O)(=O)NC2=NCCCCC2)c1	2	0	-2	1	2	/
CSc1ccc(-c2nc(O)c3cnccn23)cc1	10*	-1	-15	-16	3	-4
Cc1noc(C)c1NC(=O)N(C)C[C@H]1Oc2ccc(NC(=O)Nc3ccc(C(F)(F)F)cc3)cc2C(=O)N([C@H](C)CO)C[C@@H]1C	19*	-1	-2	-25	-1	0
O=C1CCC2(CCC(c3ccccc3)CC2)N1CCO (centres undefined)	/	0	/	-2	/	/
CC(C)CN1C(=O)[C@@]2(CC(=O)N(C)C2c2ccccc2)c2cc(-n3cc(CCCC#N)nn3)ccc21 (some centres undefined)	/	-3	/	-6	/	/
COc1ccc(CNCCNC(=O)c2cccs2)c(OC)c1OC	18*	2	0	6	1	-2
Cc1c([N+](=O)[O-])cc(C(=O)N2CCOCC2)cc1[N+](=O)[O-]	-6	-1	1	5	0	/
Nn1c(SCC(=O)Nc2ccc(F)c(F)c2)nnc1C1CCCCC1	9.3*	-4	0	6	0	-2
CC(=O)Nc1sc2c(c1-c1nc3ccccc3s1)CCN(C(C)C)CC2	/	/	/	-14	/	/
CCOC(=O)c1cc2c(=O)n3ccccc3nc2n(CCOC)c1=NC(=O)C(C)(C)C	8.2*	-8	1	1	0	0
O=C1CCC2(CCC(c3ccccc3)CC2)N1CCCO (centres undefined)	/	2	/	3	/	/
CCCNS(=O)(=O)c1ccc(OCC(=O)NCc2ccco2)cc1	16*	5	0	-1	0	1
COc1cc([N+](=O)[O-])ccc1NC(=O)NCC1CCN(Cc2ccc(Cl)cc2)CC1	22*	3	-2	-13	1	-2
COc1ccc(/C=C2\SC(=Nc3ccccc3OC)NC2=O)cc1	-3	17	0	-38	2	/
COc1ccccc1NC(=O)CSc1nc(O)cc(=O)n1C	-6	19	1	1	-1	/
Cc1cc(C)c(S(=O)(=O)/N=C2/C=C(Sc3ncn[nH]3)C(=O)c3ccccc32)cc1C	14*	56*	0	-20	61*	8.0*
O=C(Nc1ccc2c(c1)C(=O)NC2=O)c1ccc(Cl)s1	-2	-1	-3	9	1	/
CC(NC(=O)Cn1cccc1C(=O)c1ccccc1)c1ccccc1 (centres undefined)	12*	-2	-1	-4	0	-2
COc1ccc(S[C@]2(C(=O)N3CCN(c4ncccn4)CC3)CC(=O)N(C(=O)c3ccccc3)[C@@H]2c2ccc(OC)cc2)cc1	/	15	/	1	/	/
SMILES	bovine MsrA act	rCAG binder	PG9 Ab binder	HGIII-sPLA2 inh	MsrA inh	MsrA activ conf
CC1(C)CC2CN(Cc3ccccc3)S(=O)(=O)N2C1 (centres undefined)	/	/	/	0	/	/
Cc1ccccc1OC(=O)n1c(=S)oc2cc(Cl)ccc21	9.0*	1	-1	6	0	0
CCOC(=O)c1cnc(Nc2nc3ccccc3o2)nc1CSc1nnc(C)s1	15*	2	1	0	1	1
N#Cc1c(N)c(C#N)c(-c2ccc(O)cc2)c2c1CCCC2	-3	8	-3	-30	0	/
CC(C)c1ncc(C(O)c2cccc3ccccc23)n1C (centres undefined)	13*	2	0	-1	-1	-3
CN(C)c1ccc(-c2nn3c(-c4ccco4)nnc3s2)cc1	/	10	/	7	/	/
O=C(COC(=O)c1ccc([N+](=O)[O-])s1)Nc1cccc(S(=O)(=O)NC2=NCCCCC2)c1	9.8*	1	-2	7	3	4.4*
C/C(=N\NC(=O)c1nn(C)c(C)c1Br)c1ccc(NC(=O)c2ccoc2C)cc1	0	4	-1	13	1	/
O=C(CNc1nnnn1-c1ccccc1)N1CCCC1	/	-1	/	2	/	/
Cc1cccc(Nc2ncnc(N)n2)c1	13*	0	1	2	2	-1
CCN(CC)CC(=O)Nc1cccc2c1C(=O)c1ccccc1C2=O	-2	10	-3	1	1	/
CC(C)C1C(=O)N(Cc2cn(CC3CCCCC3)nn2)CCS(=O)(=O)N1Cc1ccc(-c2ccc(F)nc2)cc1 (centres undefined)	8.9*	4	-1	-28	0	-1
CC(C)C(=O)N1CCC(Oc2cccnc2)CC1	/	1	/	9	/	/
COc1cccc(CNC(=O)[C@H]2CCCN2C(=O)[C@H]2CCCN2C(=O)c2ccccc2)c1	/	1	0	6	0	/
Clc1ccc(Cn2nc(-c3ccccc3)nc2-c2ccccc2)cc1	8.7*	-4	-3	-3	0	0
O=C(N/N=C/C=C/c1ccccc1)C(O)c1ccccc1 (centres undefined)	-5	-3	0	4	0	/
COC(=O)c1cc(-c2cc(Cl)cc(Cl)c2)c(=O)n2c1CCC2	/	0	/	0	/	/
CCOc1ccc(-c2nnc(NC3=NCCCCC3)o2)cc1	10*	-1	2	3	1	0
O=C(OCc1cn(Cc2cccc(F)c2)nn1)N1CCCCC1	/	2	/	5	/	/
S=c1[nH]nc(Nc2cccc3ccccc23)s1	8.8*	3	-4	16	2	0
CCOc1ccc(S(=O)(=O)N2CCCC(C(=O)NCc3cccnc3)C2)cc1 (centres undefined)	8.9*	-6	0	-1	-1	-2
O=C(Nc1ccc(Cl)cc1)Nc1ccccn1	8.4*	-1	-2	3	1	-2
Nc1ncnc2nc(SCc3ccccc3)[nH]c12	7.8*	1	3	2	0	0
CCN1Cc2nnn(Cc3ccccc3)c2-c2cc(F)ccc2S1(=O)=O	/	1	/	2	/	/
COc1cc(OC)c(CN2CCCCCCC2)cc1Br	12*	3	0	11	0	-3
O=C(COC(=O)Cc1ccsc1)Nc1ccccc1	25*	-2	-2	-5	1	2
